Results filed as inconclusive are left out. Unmarked numbers belong to inactive results. Activity calls are given as the source filed them. The rule behind the calls is not given here.
% is set by controls: 0 for no effect and ±100 for the full control effect; potency is the fitted concentration of half-maximal effect.

A short description of this experiment: qHTS assay to identify small molecule antagonists of the estrogen related receptor signaling pathway with the pleiotropic PPARgamma coactivator (PGC) from Tox21 10K library (AID 1224841). Note: actives are mostly falling curves and most rising ones were filed inactive; nearly all actives have a fitted effect of over 50% in size. Conditions: PGC/ERR reporter cell line, ONE-Glo luciferase, 18 h; series mostly up to 92.4 µM; activity, negative = inhibition: at the top concentration. From the text: U.S. Tox21 Program National Center for Advancing Translational Sciences [NCATS] NIH Chemical Genomics Center [NCGC] U.S. Environmental Protection Agency [EPA] National Institutes of Environmental Health Sciences [NIEHS] National Toxicology Program [NTP] U.S. Food and Drug Administration [FDA] Tox21 Assay Overview: Estrogen related receptors (ERRs), the first orphan nuclear receptors discovered, play an important role in the control of cellular energy metabolism. ERRs are required for high-energy production in response to the environmental challenges. The pleiotropic PPARgamma coactivator (PGC) is a major partner of ERR and a key regulator in energy homeostasis. Together they have been implicated in the etiology of metabolic disorders such as Type 2 diabetes and metabolic syndrome. ERR-alpha was also identified as an adverse marker for breast cancer progression; ERR-alpha-positive tumors have a poor prognosis. To screen and to identify environmental compounds that perturb the ERR and PGC/ERR signaling pathways could provide valuable information for potential therapeutic or preventive measures in the treatment of metabolic disease. For identifying PGC/ERR antagonists, PGC/ERR cell line (provided by NTP) has been used to screen Tox21 10K library.
Tox21 Assay Protocol Summary: The PGC/ERR cells were dispensed at 2,000 cells/5 ul/well in 1536-well white plates using a Multidrop dispenser. After the assay plates were incubated at a 37 C/5% CO2 incubator for 6 hours, 23 nL of compounds dissolved in DMSO, positive and negative controls or DMSO only was transferred to the assay plate by a pin tool. The plates were incubated at 37 C for 18 hours. 4 ul/well of One-Glo reagent was added into the assay plates using a Flying Reagent Dispenser. After 30-minute incubation at room temperature, the luminescence intensity in the plates was measured using a ViewLux plate reader.
On the technique in general: qHTS replaces the single test concentration by a dilution series.
As to `CCN(CCO)c1cccc(C)c1`, the “activity, negative = inhibition” value was -19.7%.

Consider `O=C1c2ccccc2-c2ccccc21`, for which the “activity, negative = inhibition” value was 14.9%.

With `CCCCC(CC)CNC(=O)CC(C)OC(=O)CCC(=O)O` (stereo not given), the “activity, negative = inhibition” value is 68.6% [at 42.5 µM].

`C[C@@H]1C[C@H]2[C@@H]3C[C@H](F)C4=CC(=O)C=C[C@]4(C)[C@@]3(F)[C@@H](O)C[C@]2(C)[C@@]1(O)C(=O)CO`: the “activity, negative = inhibition” value is 16.1% [at 42.5 µM].

With `O=CN1CCOCC1`, the “activity, negative = inhibition” value is 1.94%.

With `CCCCOC(=O)C(=O)OCCCC`, the “activity, negative = inhibition” value was 7.97%.

For `CC(=O)c1ccc(OCC(=O)N2CCCCC2)cc1`, the “activity, negative = inhibition” value was 35.5% [at 42.5 µM].

As to `CCCCCCCCCCCCCCCCI`, the activity, negative = inhibition is -7.26% [at 19 µM].

For `CN[C@@H]1[C@@H](O)[C@@H](O[C@@H]2[C@H](O)[C@H](O[C@H]3OC(CN)=CC[C@H]3N)[C@@H](N)C[C@H]2N)OCC1(C)O` (stereo not given in full), the “activity, negative = inhibition” value was -0.142% [at 42.5 µM].

Take `CCNC(=O)NCCCOc1cccc(CN2CCCCC2)c1`: the “activity, negative = inhibition” value was -5.53% [at 42.5 µM].

For `NS(=O)(=O)c1ccccc1OC(F)(F)F`, the “activity, negative = inhibition” value is 6.55%.

Take `O=[Si]=O`: the “activity, negative = inhibition” value is 19.5%.

For `O=c1[nH]c(=O)c2ccccc2o1`, the “activity, negative = inhibition” value was 1.16% [at 42.5 µM].

Consider `C[CH2][Ge]([Cl])([CH2]C)[CH2]C`, for which the “activity, negative = inhibition” value was 22.1%.

Consider `CCCCC(C)C(=O)O` (stereo not given), for which the “activity, negative = inhibition” value is 10.6%.

As to `CC(=O)Nc1ncc([N+](=O)[O-])s1`, the “activity, negative = inhibition” value was 19.2% [at 42.5 µM].

Regarding `F[Si-2](F)(F)(F)(F)F`, the “activity, negative = inhibition” value was 0.124%.

Turning to `CCC(C)(CCC(C)C)C(=O)[O-].CCC(C)(CCC(C)C)C(=O)[O-].[Zn+2]` (stereo not given), the “activity, negative = inhibition” value was -21.3%.

Regarding `CCC1COC(=O)O1` (stereo not given), the “activity, negative = inhibition” value was 12.6%.

As for `C=CCOc1c(Br)cc(C(C)(C)c2cc(Br)c(OCC=C)c(Br)c2)cc1Br`, the Potency is 26.6 µM (active).

Take `O=C(O)/C=C/c1ccccc1`: the “activity, negative = inhibition” value was 9.4%.

Take `CC(C)SCc1ccco1`: the “activity, negative = inhibition” value is -12% [at 42.5 µM].

As for `CNCc1ccccc1`, the “activity, negative = inhibition” value is -0.936% [at 42.5 µM].

Turning to `O=C(O)c1ccc(OCCN2CCCCC2)cc1`, the “activity, negative = inhibition” value is 7.54% [at 42.5 µM].

Turning to `Nc1ccc(C(=O)OCC(O)CO)cc1` (stereo not given), the “activity, negative = inhibition” value was -8.27% [at 42.5 µM].

As to `C=C(C)C(=O)OCCCCCCOC(=O)C(=C)C`, the “activity, negative = inhibition” value is 8.75%.

Consider `CC(=O)OC[C@H]1O[C@@H](OC(C)=O)[C@H](OC(C)=O)[C@@H]1OC(C)=O`, for which the “activity, negative = inhibition” value was 10.8% [at 42.5 µM].

As to `CCCCCCCCCCCCCCCCCCN(C)C`, the “activity, negative = inhibition” value is -2.4% [at 42.5 µM].

As to `C=CCOc1c(Br)cc(Br)cc1Br`, the “activity, negative = inhibition” value is 1.17%.

For `CC(C)COC(=O)COc1ccc(Cl)cc1Cl`, the “activity, negative = inhibition” value is 9.26%.

Consider `C[C@H](CCC(=O)NCC(=O)O)[C@H]1CC[C@H]2[C@@H]3[C@H](O)C[C@@H]4C[C@H](O)CC[C@]4(C)[C@H]3C[C@H](O)[C@]12C`, for which the “activity, negative = inhibition” value is -9.62%.

In the case of `Oc1ccccc1Cc1ccccc1O`, the “activity, negative = inhibition” value is 0.334%.

Take `O=C(O)CCNC(=O)c1ccccc1`: the “activity, negative = inhibition” value is 0.556% [at 42.5 µM].

Regarding `NC(=O)C1(N2CCCCC2)CCN(CCCC(=O)c2ccc(F)cc2)CC1`, the “activity, negative = inhibition” value was -13.3% [at 42.5 µM].

On to `COc1cc(C=O)ccc1OC(=O)C(C)C`, for which the “activity, negative = inhibition” value was -18.9%.

For `CC(=O)/C=C/c1ccco1`, the “activity, negative = inhibition” value was 0.391%.

With `CC(C)(c1ccc(Oc2ccc3c(c2)C(=O)OC3=O)cc1)c1ccc(Oc2ccc3c(c2)C(=O)OC3=O)cc1`, the “activity, negative = inhibition” value was 2.99%.

For `C1CCN2C[C@@H]3C[C@@H](CN4CCCC[C@@H]34)[C@H]2C1`, the “activity, negative = inhibition” value is 2.54% [at 42.5 µM].

With `CC(=O)c1ccc2c(c1)CCCC2`, the “activity, negative = inhibition” value was 14.1%.

With `CC1CCC(C(C)(C)S)C(=O)C1` (stereo not given), the “activity, negative = inhibition” value was -2.48%.

Source of the values: PubChem BioAssay (Tox21).
